Screening results as filed in PubChem BioAssay.
The full list was thinned out, with hits kept by preference.
CD11b adhes enh: enhancers of human CD11b/CD18 binding to fibrinogen; P05107+P11215; K562 CD11b/CD18 adhesion to fibrinogen, ATPlite luminescence; activation, % at 10 µM; 93,000 compounds, 0.07% hits; AID 1499;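 active means 10 µM primary screen giving 50% or more activity, confirmed by 40% or more on retest at that dose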
D1 allo mod: allosteric modulators of human D1 dopamine receptor; P21728; HEK293 D1, CRE-luciferase, dopamine EC30 potentiation; actives deviate in either direction; B-score at 10 µM; 58,000 compounds, 5.9% hits; AID 641;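 active means luminescence count or its row- and column-corrected plate score outside the 99.7% band of the plate's sample wells, on either side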
FAK blocker: FAK (human) kinase inhibition; Q05397; biochemical FAK kinase activity assay; inhibition, %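 (tested at 7 µM)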; 97,000 compounds, 0.84% hits; AID 727; in the data active means inhibition above about 19%;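 further: 0% = DMSO and 100% = reference compound high control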
Mac1 fbg inh: inhibitors of human CD11b/CD18 binding to fibrinogen. inhibition, % at 10 µM. 93,000 compounds, 0.54% hits. K562 CD11b/CD18 adhesion to fibrinogen, ATPlite luminescence; Mn2+ added to activate the integrin. AID 1497;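 active means primary inhibition of 50% or more at 10 µM, then 40% or more on retest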
PTK2B oligo ant: Pyk2 (human) oligomerization antagonism; Q14289; Q293 cells, Pyk2 FERM NanoBiT luminescence; stronger effect = lower value; z-score (the deposit names both 25 µM and 10 µM); 99,000 compounds, 0.83% hits; AID 1347419;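 active means Z-score of -3 or lower, scaled per plate to the spread of control and sample wells; inactive means z-score above -3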;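 further: negative z-score means lost luminescence so less FERM oligomerization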
hDAT+cocaine: changed human dopamine transporter uptake under cocaine IC80. Q01959. B-score at 10 µM. LLC-PK1 hDAT cells, [14C]-dopamine uptake with cocaine IC80; actives deviate in either direction. 110,000 compounds, 1.3% hits. AID 449768;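 active means Z score or B-score, a plate-position-corrected score, falls beyond the plate's 99.7% confidence bounds, in either direction; inactive means both scores lie inside the 99.7% bounds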;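 further: scored against the spread of the other compound wells on the same plate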
Target sequence (Q01959 whole entry, looked up): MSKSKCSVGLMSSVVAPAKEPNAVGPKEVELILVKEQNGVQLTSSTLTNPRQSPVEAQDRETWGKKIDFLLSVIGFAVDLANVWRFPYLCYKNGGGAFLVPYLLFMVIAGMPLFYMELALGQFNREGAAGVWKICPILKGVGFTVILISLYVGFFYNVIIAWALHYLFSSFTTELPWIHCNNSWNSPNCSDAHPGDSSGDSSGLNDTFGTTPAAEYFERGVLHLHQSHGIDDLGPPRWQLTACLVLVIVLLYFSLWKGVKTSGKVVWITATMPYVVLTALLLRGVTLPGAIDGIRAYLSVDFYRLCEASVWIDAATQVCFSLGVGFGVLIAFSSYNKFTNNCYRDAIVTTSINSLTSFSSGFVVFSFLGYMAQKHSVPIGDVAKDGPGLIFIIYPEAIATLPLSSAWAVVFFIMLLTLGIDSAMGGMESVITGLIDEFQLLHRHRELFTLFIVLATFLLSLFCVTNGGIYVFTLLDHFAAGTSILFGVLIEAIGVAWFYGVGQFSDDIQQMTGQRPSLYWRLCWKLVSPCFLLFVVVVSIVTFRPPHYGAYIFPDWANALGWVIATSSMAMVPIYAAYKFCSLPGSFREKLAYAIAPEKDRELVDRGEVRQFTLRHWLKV
* marks the source's active call; other numbers are inactive results; . = not tested or not shown.

SMILES	CD11b adhes enh	D1 allo mod	FAK blocker	Mac1 fbg inh	PTK2B oligo ant	hDAT+cocaine
COc1ccc(C(=O)N(Cc2ccco2)C(C(=O)NC2CCCC2)c2ccc(O)cc2)cc1OC (configuration not stated)	14	0.17	1	-20	-0.89	-0.69
COc1ccc(-c2nc(-c3ccc(NC(=O)c4ccncc4)cc3)no2)cc1OC	-4	-6.7*	-2	64	.	-0.36
CCOc1ccc(N2C(=O)CS/C2=N/NC(=O)COc2ccc3ccccc3c2)cc1	.	.	4	.	-0.44	2.4*
CCOC(=O)N1CCN(C(=O)C2CCCCC2)CC1	2	.	0	-3	-0.39	-2.6*
O=C(CSc1nc2c(c(=O)n1-c1ccc(F)cc1)SCC2)N1CCCC1	.	-0.78	4	.	0.29	0.27
COc1ccc(/C=N\n2nnc3ccccc32)cc1	4	-3.9*	.	51	-0.45	-1.7
COc1cc(S(=O)(=O)N2CCCCC2)ccc1NC=O	0	-4.2*	-4	14	-0.87	.
Cc1nnc2sc(-c3ccc(NC(=O)c4ccc(-c5ccc(Cl)cc5Cl)o4)cc3)nn12	.	.	28*	.	0.63	1.9
c1ccc(OCCSc2nnc3sc4ccccc4n23)cc1	-6	-6*	1	14	0.22	0.028
CN1C(=O)OC(C)(C)C1=O	.	.	.	.	.	-0.25
c1ccc(Cc2nnc3sc(-c4ccc5c(c4)OCO5)nn23)cc1	.	6.2*	-1	.	0.55	0.072
CCOC(=O)/C(=C\Nc1ccccc1C(F)(F)F)Sc1ncc(C(F)(F)F)cc1Cl	0	.	-1	6	-0.11	0.96
CCN(CC(=O)Nc1ccc([N+](=O)[O-])cc1OC)c1ccccc1	4	.	5	6	0.7	-0.49
c1ccc(-n2c(SCC3CCCCO3)nnc2-c2cnccn2)cc1 (configuration not stated)	-3	1.7	0	3	-0.92	-0.4
COc1ccc2nc(C)c3c(c2c1)OC(C)C3 (configuration not stated)	-2	-1.9	0	-3	-0.82	-0.096
CCOc1ccc2nc(NC(=O)c3ccoc3C)sc2c1	-4	-5.6*	3	12	-1.1	2
O=c1cc(CO)oc(CN2CCN(c3cccc(C(F)(F)F)c3)CC2)c1O	-2	.	-1	16	0.22	-0.016
O=C1c2sc3nc4ccccc4n3c2C(=O)N1c1ccccc1Cl	-3	-0.23	6	2	0.86	-0.15
O=C(NCc1nc2ccccc2[nH]1)C1=C[C@H](C2CCCCC2)C[C@H](OCCCCO)O1	.	.	.	.	.	1.9*
COc1c(C)cc(Br)cc1C(=O)Nc1ccc(N2CCN(S(C)(=O)=O)CC2)cc1	21	.	0	-33	0.58	-0.61
Cc1cccc(N2CCN(C(=O)c3ccc4ncsc4c3)CC2)c1C	-4	.	0	24	0.17	2.5*
O=C(CN1CCN(c2ccccc2O)CC1)Nc1ccc2c(c1)CCC2	-2	.	.	-15	.	.
CCC(C)(C)NC(=O)C(c1ccc(OC)cc1)N(Cc1cccs1)C(=O)CCC(=O)Nc1cc(C)on1 (configuration not stated)	.	.	3	.	0.15	2.1
CCOC(=O)CNC(=O)CSc1ncnc2c1cnn2-c1ccc(OC)cc1	1	-2.8*	-1	30	2.1	0.19
CCOC(=O)Cc1csc(NC(=O)COc2ccc(N(C)S(=O)(=O)c3ccc(C)cc3)cc2)n1	-2	.	0	21	-3.9*	0.065
SMILES	CD11b adhes enh	D1 allo mod	FAK blocker	Mac1 fbg inh	PTK2B oligo ant	hDAT+cocaine
COc1ccc(-c2nnc(CSc3nc4ccccc4c(=O)n3CC3CCCO3)o2)cc1OC (configuration not stated)	.	11*	.	.	.	.
CCC(C)(C)NC(=O)CN(C(=O)CNS(=O)(=O)c1ccc(C)cc1)c1ccc2c(c1)OCCO2	-1	-0.061	-2	1	-0.56	-0.44
O=C(Nc1ccc(Cl)cc1C(F)(F)F)c1ccccc1	4	.	.	0	.	.
Cc1sc2ncnc(NCC3COc4ccccc4O3)c2c1C (configuration not stated)	-9	.	.	100*	.	.
CC(C)(C)N1CC(COc2ccccc2)OC1=O (configuration not stated)	11	-0.82	-1	-22	-0.11	-8.9*
Cc1ccc(NC(=O)CC(O)(C(F)(F)F)C(F)(F)F)c(Br)c1	-3	0.026	-1	18	-0.97	-3*
OCCNc1nc(N2CCCC2)nc(N2CCCC2)n1	.	.	-1	.	0.69	1.4
COC(=O)c1ccc(Cn2nc(C)cc2C)cc1	0	.	-3	-5	-0.19	-1.3
Cn1ccnc1C(O)c1cc(C(C)(C)C)c(O)c(C(C)(C)C)c1 (configuration not stated)	-4	0.49	-1	37	-0.91	-0.006
Cc1nc2oc3c(NCc4ccccc4)ncnc3c2c2c1COC(C)(C)C2	-1	8.5*	4	-6	-0.88	.
CCOC(=O)Nc1ccc(S(=O)(=O)Nc2cc(C)on2)cc1	1	-0.048	-4	6	0.91	-0.36
COc1ccc2nc(NC(=O)C3CCN(S(=O)(=O)c4cccs4)CC3)sc2c1	-4	.	3	43	-1.3	2.8*
COc1ccc(Cc2nnc3n2N=C(c2cc4ccccc4o2)CS3)cc1OC	.	3*	-1	.	-0.82	1.1
Cc1cc(C(=O)NCCCN2CCCC2=O)no1	0	-0.81	-4	-22	-0.14	-1.9
CC(C)c1nc(SCc2c(F)cccc2Cl)c2c(=O)n(C)c(=O)n(C)c2n1	-1	-3.7*	-3	16	.	3.3*
Clc1ccc(-n2nnnc2Sc2ncnc3sccc23)cc1	.	-2.9*	10	.	-1.7	-1.1
Cc1cc(C(=O)Nc2cccc(C(=O)O)c2)oc1C	3	-4.4*	.	-4	-0.5	0.086
COC(=O)c1ccccc1NC(=O)c1sc(=S)n(C)c1N	40	0.011	4	2	-0.44	6*
CCCCCc1cc(=O)oc2c(C(CCN3CCCCC3)c3cc(OC)c(OC)c(OC)c3)c(OC)cc(OC)c12 (configuration not stated)	.	.	.	.	.	-1.4
CCC(Oc1ccccc1)C(=O)Nc1nnc(C(F)(F)F)s1 (configuration not stated)	-6	-0.68	-12	74*	-1.7	-0.096
COc1ccc(C(=O)COC(=O)CCn2nnc(-c3cccs3)n2)cc1	0	-0.28	0	0	0.7	-0.83
CCOc1ccc(OCC)c(-c2c(=O)n(OCc3ccccc3C(=O)OC)c3ccccc3[n+]2[O-])c1	.	.	2	.	-0.56	2
Cc1ccc2[nH]c(=O)c(CN(Cc3nnnn3Cc3ccccc3)C3CCCC3)cc2c1	-2	0.028	-2	-9	0.1	-0.083
